# PubChem BioAssay (NCATS)
# Results filed as inconclusive are left out. Values without a mark were called inactive. Calls come from the whole dose curve; as a rule, active = well fitted cell-killing curve with a large enough effect; inconclusive = small, poorly fitted or top-dose-only effect; inactive = flat fitted curve, though single readings scatter.
# Test: Cell Viability - LYMP2-006 (AID 978); note: nearly all actives have a fitted effect of over 60% in size
# Conditions: LYMP2-006 lymphoblastoid cell viability, qHTS; series mostly up to 92.2 µM; activity change, negative = cytotoxicity: at the top concentration
# Source text: NIH Chemical Genomics Center [NCGC]
# NIH Molecular Libraries Screening Centers Network [MLSCN]
# National Institutes of Environmental Health Sciences [NIEHS]
# National Toxicology Program [NTP]
# We have developed a 1536-well cell-based assay for quantitative high throughput screening (qHTS) against a number of cell lines to determine in vitro cytotoxicity of small molecules. This particular assay uses a human lymphoblastoid cell line (LYMP2-006) purchased from Coriell Institute for Medical Research.
# NCGC Assay Protocol Summary:
# The CellTiter-Glo luminescent cell viability assay (Promega) is a homogeneous method to measure the number of viable cells in culture. The end point readout of this assay is based on quantitation of intracellular ATP, an indicator of metabolic activity, using the luciferase reaction. Luciferase catalyzes the oxidation of beetle Luciferin to oxyluciferin and light in the presence of ATP. The luminescent signal is proportional to amount of ATP present.
# Using the CellTiter-Glo luminescent cell viability assay, the amount of cellular ATP was measured in the lymphoblastoid cell line with complete culture medium following compound treatment for 24 hours. The assay was performed in opaque white Kalypsys 1536-well plates. In the screen, tetraoctylammonium bromide was used as positive control. Library compounds were measured for their ability to cause acute toxicity in the cell line, as reflected by a decrease in intracellular ATP levels, in a concentration-dependent manner. […] AC50 values were determined from concentration-response data modeled with the standard Hill equation.
# qHTS protocol for CellTiter Glo lymphoblastoid cellular assay
# [Step] [Parameter] [Value] [Description]
# 1. Reagent; 5 uL; 2500 lymphoblastoid cells/well
# 2. Time; 5 hr; 37 C incubation
# 4. Controls; 23 nL; Tetraoctylammonium bromide 6.4pM to 92 uM
# 5. Time; 24 hr; 37 C incubation
# 6. Reagent; 5 uL; CellTiter Glo reagent
# 7. Time; 30 min; Room Temperature
# 8. Detection; Luminescence; Viewlux plate reader
# Keywords: cell viability, cytotoxicity, lymphoblastoid cell line, luminescence, NTPHTS, NTPHTS_NCGC, NIEHS, DSSTox, MLSMR, MLSCN, NIH Roadmap, qHTS, NCGC
# % is set by controls: 0 for no effect and ±100 for the full control effect.
row,Compound,"activity change, negative = cytotoxicity [%]"
1,Nc1nc(CC(=O)O)cs1,-7.96
2,CCN(C(=O)N(CC)c1ccccc1)c1ccccc1,0.453
3,CNC(=O)N(c1ccccc1)c1ccccc1,-2.8
4,O=[N+]([O-])c1ccccc1CCO,-8.57
5,COc1ccc(N)c(OC)c1,1.28
6,CCC(C)(C)C(=O)O,3.54
7,C=CCCCCCCC=C,0.392
8,CC(C)N=C=NC(C)C,-15.5
9,Cc1ccccc1C(N)=O,-2.5
10,O=C(O)c1ccccc1[N+](=O)[O-],-7.57
11,CCCC(C)CO (stereo not given),-12.2
12,Nc1cccc2c(=O)[nH][nH]c(=O)c12,-1.17
13,O=C(O)c1ccc(C(=O)O)cc1,-2.32
14,CC(=O)c1ccccc1[N+](=O)[O-],14.4
15,Nc1ccc(F)cc1F,16.6
16,Cc1cccc2cccnc12,4.22
17,Nc1nc(-c2ccccc2)cs1,-8.64
18,CC(=O)C1(C)CC2=C(CCCC2(C)C)CC1C (stereo not given),5.98
19,N#Cc1ccccc1,-16.2
20,C=C(C)OC(C)=O,0.603

row,Compound,"activity change, negative = cytotoxicity [%]"
1,CCOCC(=O)O,0.583
2,CO[Si](CCCNCCC[Si](OC)(OC)OC)(OC)OC,-8.26
3,CN(C)c1cccc(O)c1,-1.88
4,Cc1ccc2ccccc2c1[N+](=O)[O-],0.345
5,CC(CCl)OC(C)CCl (stereo not given),-14.3
6,NC(=S)NNC(N)=S,-11.9
7,C=CC(=O)NC(C)C,-2.84
8,C=CCn1c(=O)n(CC=C)c(=O)n(CC=C)c1=O,-7.67
9,C/C=C(/C)C#N,-2.64
10,C=Cc1ccc(C=C)cc1,0.213
11,CCN(CC)c1cccc(O)c1,4.02
12,NCCCCCCN,6.85
13,CCOC(C)(C)C,-3.34
14,CCCCC(CC)COCC1CO1 (stereo not given),-7.75
15,CCOc1cc(OCC)c(C(C)=O)cc1OCC,3.19
16,Cc1nc2ccc(Cl)cc2[nH]1,4.05
17,CC(=O)c1cc(C)oc1C,-4.59
18,CCCCCCCCCCCCOCC1CO1 (stereo not given),-3.27
19,CCCCCCCCC,14.6
20,CC(=O)OCc1ccco1,-6.24
